Experimental findings from PubChem BioAssay (NCI) are described below.

The panel holds about 83,000 compounds, 20% with a hit somewhere; the sample as a whole holds those more often.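 Assay: single dose, 48 h. Readout: percent growth (0 = no net growth; negative = cell death). Active: <10.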 A number with no mark means an inactive call. Activity calls are given as the source filed them.

The test system of this experiment is HCC-2998 colon. Description: NCI-60 one-dose screen, 48 h (100 = growth as untreated, 0 = no growth, -100 = all killed). The settings on record: 10 µM unless noted.
As to `C#C[C@]1(O)CC[C@H]2[C@@H]3CC=C4c5sc(-c6cccc(F)c6)nc5CC[C@]4(C)[C@H]3CC[C@@]21C`, the growth is 85.2%.
Consider `COc1ccc(NS(=O)(=O)c2ccc(-c3cnc(C4CC4)o3)cc2)cc1Cl`, for which the growth is 53.1%.
In the case of `Cc1cc(=O)n2nc(-c3c[nH]c4ccccc34)sc2n1`, the growth was 107%.
Turning to `CCN1C(=O)N(CC)C2SC(N/N=C/c3ccccc3)=NC21` (centres undefined), the growth was 12.7%.
With `CC1=C2C(=C[C@@](C)(COS(N)(=O)=O)[C@@H]2O)C(=O)[C@](C)(O)C12CC2`, the growth is 61.7%.
With `CCNCc1c(-c2cccc(OC(F)(F)F)c2)[nH]c2ccc(N3CCCC3)cc2c1=O`, the growth is -27.7% (active).
Turning to `CN(C)c1ncc(/C=C2\SC(=S)N(Cc3ccccc3Cl)C2=O)s1`, the growth was 102%.
In the case of `O=C(CN1C(=O)S/C(=C\c2ccccc2)C1=O)Nc1ccc(C(=O)/C=C/c2cc3ccccc3nc2Cl)cc1` it was 97.8%; in that of `O=S(=O)(Nc1ccc(C2CC2)cc1)c1ccc(-c2cnc(C3CC3)o2)cc1`, 91.1%; in that of `Oc1ccc(-c2nnc(SCc3ccc(O)c4ncccc34)o2)cc1`, 22.5%.
In the case of `C#C[C@]1(O)CC[C@H]2[C@@H]3CC=C4c5sc(-c6ccc(OC)cc6)nc5CC[C@]4(C)[C@H]3CC[C@@]21C` it was 90.1%; in that of `CCCC(=O)NC(c1cccnc1)c1cc(C(C)=O)c2cccnc2c1O` (centres undefined), 24.9%; in that of `CC(=O)Nc1ccc(NC(=O)Nc2cccc(-c3nc(-c4ccc(NC(=O)c5cccs5)cc4Cl)no3)c2)cc1C(F)(F)F`, -65.1% (active).
Turning to `O=C(CN1CCN(c2cc(=O)n(-c3ccccc3)c3ccccc23)CC1)Nc1ccc([N+](=O)[O-])cc1`, the growth was 105%.
Take `O=S(=O)(Nc1cc(Cl)cc(Cl)c1)c1ccc(-c2cnc(C3CC3)o2)cc1`: the growth is 56.7%.
In the case of `CCOC(=O)c1c(NCC(=O)Nc2cccc([N+](=O)[O-])c2)sc2c1CCCC2` it was -76.5% (active); in that of `COc1ccc(Oc2ccc(C3CC(c4cc(OC)c(OC)c(OC)c4)=NN3C(C)=O)cc2)cc1` (centres undefined), 42.2%.
For `O=S(=O)(Nc1ccc2c(c1)OC(F)(F)O2)c1ccc(-c2cnc(C3CC3)o2)cc1`, the growth is 72.8%.
In the case of `COc1ccc(Cn2cc3c(c2-c2ccccc2)CCCc2cnoc2-3)cc1` it was 87.9%; in that of `Cc1nn(-c2ccccc2)cc1/C=N/Nc1nc(Nc2ccccc2)nc(Nc2ccc(S(N)(=O)=O)cc2)n1`, -17.2% (active); in that of `COc1cc2c3c(n(CCCNC4CCCCC4)c(=O)c2cc1OC)-c1cc2c(cc1C3=O)OCO2`, 73.3%.
Consider `CC(=O)Nc1ccc(NC(=O)Nc2cccc(-c3nc(-c4ccc(NC(=O)c5cccnc5)cc4Cl)no3)c2)cc1C(F)(F)F`, for which the growth was -77.6% (active).
Take `O=C(Nc1cccc(-c2nc(-c3ccc(NC(=O)c4cccnc4)cc3Cl)no2)c1)Nc1ccc(NC(=O)C2CC2)c(C(F)(F)F)c1`: the growth was -69.6% (active).
`COC(=O)c1c(C(=O)OC)c2n(CC(=O)Nc3cccc4cccnc34)c3ccccc3n2c1C(=O)c1ccc(C)cc1`: the growth is 103%.
For `O=C(C[n+]1ccnc2ccccc21)c1ccc(O)c(O)c1`, the growth was 81.2%.
Take `O=C(COc1ccc(C2SCC(=O)N2c2ccc(F)cc2)cc1)c1ccccc1` (centres undefined): the growth was 106%.
Take `CCOc1ccc2nc(NC(=O)Nc3ccccc3C)sc2c1`: the growth is 81.4%.
As to `O=C(COc1ccc(C2SCC(=O)N2c2ccccc2)cc1)c1ccccc1` (centres undefined), the growth is 102%.
In the case of `Cc1cc(O)c2c(c1)C(=O)C(c1c(C)cc3c(c1O)C(=O)C=CC3=O)=CC2=O` it was 112%; in that of `O=S(=O)(Nc1cc(Cl)c(F)c(Cl)c1)c1ccc(-c2cnc(C3CC3)o2)cc1`, 67.4%; in that of `CN(C)CCn1c2ccc(N)cc2c2nc3ccccc3nc21`, 45.9%.
In the case of `Cn1c2ccccc2c2c3c(c4c5ccc(Br)cc5oc4c21)C(=O)N(O)C3=O` it was 91.8%; in that of `COc1ccc(-c2nnc(/N=C3/C(=O)Nc4ccc(Br)cc43)o2)cc1`, 115%; in that of `C#C[C@]1(O)CC[C@H]2[C@@H]3CC=C4c5sc(C6CC6)nc5CC[C@]4(C)[C@H]3CC[C@@]21C`, 83.6%.
For the compound `CCc1ccc(NC(=O)N[C@@H](Cc2cccc(F)c2)C(=O)N[C@@H]2C(=O)N3CCC[C@H]3C(=O)N3CCCC[C@H]3C(=O)N[C@@H](CO)C(=O)N3C[C@H](C)C[C@H]3C(=O)O[C@H]2C)c(F)c1`, the growth is 24.1%.
As to `CC(C)=CCc1c(O)c(CC=C(C)C)c2c(c1O)C(=O)C1=C[C@@H]3C[C@H]4C(C)(C)O[C@@](C/C=C(\C)C(=O)O)(C3=O)[C@@]14O2`, the growth was -87.1% (active).
Turning to `CCN(CC)Cc1c(-c2cccc(OC(F)(F)F)c2)[nH]c2ccc(N3CCCC3)cc2c1=O`, the growth is 87%.
Take `CCCCOc1ccc(S(=O)(=O)N2CCN(c3nccc(N4CCOCC4)n3)CC2)cc1`: the growth was 33.8%.
Take `O=c1cc(-c2ccccc2)nc2sc(-c3c[nH]c4ccc(Br)cc34)nn12`: the growth was 109%.
